Test results taken from PMC12136788.
Substitutions are numbered along the chain they refer to. Whole data set: some 5,800 sequences, median “enrichment r” near 0.54, cut for the highest 2% near 16. The full list was thinned out, with the highest values kept by preference.

B1: ENSG00000087460:stop:overlap|stop_codon|ENSG00000087460|stop_codon|NA|stop_codon (ssRNA)
RNA: GGGAGUUCUACAGUCCGACGAUCGAGGCGCCUUCGGCUCGGGCCAUGGCGCCCGGCGCCGGGGGCGCGAGGAGCGGCUCAUCUAGUCAGACCCCCCACCCCGCCACCGCCACCAGACACCACCAUCGCUGUGUAGUGUGCUGGCAACAGAGGAUUGAGCAUCA
B2: chr1:45693489:45693605:+|CDS|ENSG00000159596|unk|FALSE|unique (ssRNA)
RNA: GGGAGUUCUACAGUCCGACGAUCAAUCCCCUUCGUUGCUCCACCACUGGUCAUGCUGAUGACAAAAACUUAUAUUCCCAUAUUAGCUUUUACUCAGAUGGCUUAUGGAGCCAGUUUCCUAUCUUUCUUGGGUGGGAUCAGAUGCAACAGAGGAUUGAGCAUCA
B3: chr1:17067390:17067767:-|3pUTR|ENSG00000117115|msi1|total|mutant (ssRNA)
RNA: GGGAGUUCUACAGUCCGACGAUCCCCAACAUGCAAAGCCCACAUUUAAAGGCCAGCCUCUGCCCCUUCAGUGAUGCGCUCUUCCGAAAUGCCAGUCCACUAUAUUCAGAAAUCCGCAGGGCACAAAACUUCCAGCAAGUCACUCAACAGAGGAUUGAGCAUCA
B4: chr10:32033860:32033975:-|CDS|ENSG00000170759|unk|total|mutant (ssRNA)
RNA: GGGAGUUCUACAGUCCGACGAUCCACAGUGGAUAAAGAUAUUACUCUUACCAAUGAUAAACCAGCAACCGCAAUUGGAGUUACCGGAAAUUUUACUGAUGCUGAAAGAAGAAAGUGUGAAGAAGAAAUUGCUAAAUUAUACAACAACAGAGGAUUGAGCAUCA
B5: chr5:171862525:171862626:-|3pUTR|ENSG00000072803|msi1|total|mutant (ssRNA)
RNA: GGGAGUUCUACAGUCCGACGAUCGACAGUGCAUGGAAAGGACGUUGGCAUCCAAUUGGCACUCCUUCUCCCUUAUUCAAUAUCCGGUUUGAUUUGCCCUUCGCCAUUGUUUCCAAAGAUCAAGGAAUGUCAAUAACAUUUUAACAACAGAGGAUUGAGCAUCA
B6: ENSG00000124766:be:win_751|CDS|ENSG00000124766|bound_else_gene|NA|bound_elsewhere_windowed (ssRNA)
RNA: GGGAGUUCUACAGUCCGACGAUCGGCGCCGCCGCCGACCACCACUCGCUGUACAAGGCGCGGACUCCCAGCGCCUCGGCCUCCGCCUCCUCGGCAGCCUCGGCCUCCGCAGCGCUCGCGGCCCCGGGCAAGCACCUGGCGGAGCAACAGAGGAUUGAGCAUCA
B7: chr18:35263486:35263657:-|CDS|ENSG00000186814|control|control|control (ssRNA)
RNA: GGGAGUUCUACAGUCCGACGAUCGGAAAUGACAUCCACAGGAGCACUGAAGUCUCUGUCUCUGAAUAGCCCGGUGCAGCCCUUAGAGAACCAGUGCAAGACUGAGACUCAGGAGUCCCAGGCUUUCCAGGAGAGAGGUGAGAACAACAGAGGAUUGAGCAUCA
B8: chr17:5489330:5489445:+|CDS|ENSG00000167842|unk|FALSE|unique (ssRNA)
RNA: GGGAGUUCUACAGUCCGACGAUCACGUUGACUUUCUUUGAUGAGCUUCAUAAUGUUGGCAGAGAUCAUGGGACUAGUGAUUUUAGGGAGAGUUUAGUAUCCCUGGUUCAGAACUCCAGAAAACUACAGAACAUUAGAGACAAUCAACAGAGGAUUGAGCAUCA
B9: chr13:79312715:79312816:-|3pUTR|ENSG00000139746|unk|total|mutant (ssRNA)
RNA: GGGAGUUCUACAGUCCGACGAUCCCUUGUGAUUUAUUAUAAUGCCGCAGCAUACUUAUAAAAGUGGUCUGUGCUGAGUCAGACCGAGAGCCCAGCCCAUCCGAAACACAUCAUAAUUUAAGAAUAUGAUGCAGAAUGCCCUUACAACAGAGGAUUGAGCAUCA
B10: chrX:155122998:155123099:+|3pUTR|ENSG00000185515|unk|FALSE|unique (ssRNA)
RNA: GGGAGUUCUACAGUCCGACGAUCCUACAUACACACAAAUGAAUGCAUGUAAAAUCUGGUGAUACUGAAUAAAGUCUGUGGUCUAGAUAGCAGUAUAAUAUUAUUGUCAAUGUCUUGGAUGUGAAGUUGUGCUAUAGUUACAAACAACAGAGGAUUGAGCAUCA
B11: chr4:138169334:138169435:-|3pUTR|ENSG00000151012|msi1|total|mutant (ssRNA)
RNA: GGGAGUUCUACAGUCCGACGAUCCCAUUUCACGCAGAAAAAAAGUCAGCCAGUAAUUAAGAAAAAAAGUGAUGGAGAUUAAGCCGUAUUUUGGCUUAUUUUCCGGACUCAUCAUGAGAAGACACAGUUCCUUUAAUCAGGAAACAACAGAGGAUUGAGCAUCA
B12: chr4:138169334:138169435:-|3pUTR|ENSG00000151012|msi1|FALSE|unique (ssRNA)
RNA: B11 RNA with C83U, C84A, C102U, C103A
B13: chr13:79312715:79312816:-|3pUTR|ENSG00000139746|unk|FALSE|unique (ssRNA)
RNA: B9 RNA with C44U, C45A, C83U, C84A, C100U, C101A
B14: chr5:97028609:97028710:+|3pUTR|ENSG00000113441|msi1|total|mutant (ssRNA)
RNA: GGGAGUUCUACAGUCCGACGAUCUUGCAAAAGCCAAGGUAAAGCCAGGAUCGCUGCCAAGUUGUUUGCACUCUUUGGAGUUCCCGUCCGCUCAGGGCCUGACUGUAUUUUUCAUCCAUCUUUUCUGAAGUGUCUUUGGGCAGUCAACAGAGGAUUGAGCAUCA
B15: chr15:34983303:34983404:-|CDS|ENSG00000198146|msi1|FALSE|unique (ssRNA)
RNA: GGGAGUUCUACAGUCCGACGAUCGCUGAAAACAAUUUAAAAAUGCUAAAGAUUCAACAGUGUGUGGUAGCCAACAAACUACCUAGAAACAGGCCAUAUGUUUGCAAUAUUUGUUUUAAGCACUUUGAAACACCAUCAAAAUUACAACAGAGGAUUGAGCAUCA
B16: ENSG00000160710:stop:overlap|stop_codon|ENSG00000160710|stop_codon|NA|stop_codon (ssRNA)
RNA: GGGAGUUCUACAGUCCGACGAUCGCUAUGGGAACUGGAUUAGCAAACCCCAGGAGGAAAAGAACUUUUAUCUCUGCCCAGUAUAGUAUGCUCCAGUGACAGAUGGAUUAGGGUGUGUCAUACUAGGGUGUGAGAGAGGUAGGUCAACAGAGGAUUGAGCAUCA
B17: chr5:128187618:128187661:+|3pUTR|ENSG00000064651|msi1_unk|FALSE|overlapping (ssRNA)
RNA: GGGAGUUCUACAGUCCGACGAUCUCCUUUAUAAGUCAUUAAAAUAAUGUUUCAUCAAAUGGUUAAAUGGACCACUGGUUUCUUAGAGAAAUGUUUUUAGGCUUAAUUCAUUCAAUUGUCAAGUACACUUAGUCUUAAUACACUCAACAGAGGAUUGAGCAUCA
B18: chr6:149410404:149410522:+|3pUTR|ENSG00000055208|unk|FALSE|bound_elsewhere (ssRNA)
RNA: GGGAGUUCUACAGUCCGACGAUCUUAUAUUUCUAUAUGUAUAGUGUAAUAGCCUUUUGUUAACUAAUUUUCUUUUUUCCUUUUAGUAAUUAAGCACGAUCAUGUCCCUUUUUAAGCCUUACCUGAGAGGAACAAUGCCUUAAACAACAGAGGAUUGAGCAUCA
B19: chr12:89590234:89590335:-|3pUTR|ENSG00000070961|msi1|FALSE|bound_elsewhere (ssRNA)
RNA: GGGAGUUCUACAGUCCGACGAUCUUUGCCUACAAUUUACCUUGUUAAAUAUUGUAGAUAAAUUGCUAAUACUAAUAGCCAAAUAGAUAACACUAAUGCUUUGUUUAAAAAAACGAAAAAAACAAAACAAAACAAAAAAACAUGCAACAGAGGAUUGAGCAUCA
B20: ENSG00000198589:be:win_9201|3pUTR|ENSG00000198589|bound_else_gene|NA|bound_elsewhere_windowed (ssRNA)
RNA: GGGAGUUCUACAGUCCGACGAUCACCAUUUUUUCCUGAUCUGUCAUCUUCAUAGCACAACAAAACGAAAUGAUGGAAAUGCUCUUGAGCUCACAACAUUUGUUUUUCUUUUAAAGUAAAUGCAAGUACCAAAGCUCACUACUGCAACAGAGGAUUGAGCAUCA
B21: chr2:15946816:15946917:+|3pUTR|ENSG00000134323|unk|FALSE|unique (ssRNA)
RNA: GGGAGUUCUACAGUCCGACGAUCUAUAUGCCUUUUUCCUAGCCUGUUUCUUCCUGUUAAUGUAUUUGUUCAUGUUUGGUGCAUAGAACUGGGUAAAUGCAAAGUUCUGUGUUUAAUUUCUUCAAAAUGUAUAUAUUUAGUGCUCAACAGAGGAUUGAGCAUCA
B22: chr10:52765379:52768136:-|three_prime_utr|ENSG00000165471|control|control|control (ssRNA)
RNA: GGGAGUUCUACAGUCCGACGAUCUUGUUCCUUUUGUGGGCAAUCACUAAAAAUGAUCACUAACAGCACCAACAAAGCAAUAAUAGUAGUAGUAGUAGUUAGCAGCAGCAGUAGUAGUCAUGCUAAUUAUAUAAUAUUUUUAAUCAACAGAGGAUUGAGCAUCA
B23: ENSG00000198589:be:win_9101|3pUTR|ENSG00000198589|bound_else_gene|NA|bound_elsewhere_windowed (ssRNA)
RNA: GGGAGUUCUACAGUCCGACGAUCUUCAAGCAUGUUUUAGACCUAGAAAAGUAUGGUUUGGGGGAGGCUAUUUUAUUGUGUGGUUAGCACAAGGAAUCUAAUUUAUAGCAAGUGUGAAAUAGUUACCAUUUUUUCCUGAUCUGUCAACAGAGGAUUGAGCAUCA
B24: chr6:149410404:149410522:+|3pUTR|ENSG00000055208|unk|total|mutant (ssRNA)
RNA: B18 RNA with U41C, A42C, U49C, A50C, U83C, A84C
B25: ENSG00000198589:be:win_9151|3pUTR|ENSG00000198589|bound_else_gene|NA|bound_elsewhere_windowed (ssRNA)
RNA: GGGAGUUCUACAGUCCGACGAUCAUUGUGUGGUUAGCACAAGGAAUCUAAUUUAUAGCAAGUGUGAAAUAGUUACCAUUUUUUCCUGAUCUGUCAUCUUCAUAGCACAACAAAACGAAAUGAUGGAAAUGCUCUUGAGCUCACCAACAGAGGAUUGAGCAUCA
B26: chr3:112140897:112141281:-|three_prime_utr|ENSG00000172139|control|control|control (ssRNA)
RNA: GGGAGUUCUACAGUCCGACGAUCACUUUUUGCAAAAUUUCCUUGAUUUAAAAUAUUUGUUAUUUUAAAUAUACAAAACAUUUUAGAAAAUCUUAGAGUAAAUUUUAGUCUUAAAGCCAGAAAAUAAGUUUAUAGCCAUCUAGACAACAGAGGAUUGAGCAUCA

Biological target: MSI1 full-length (mouse, UniProt Q61474 1-362)
Sequence (Q61474 whole entry): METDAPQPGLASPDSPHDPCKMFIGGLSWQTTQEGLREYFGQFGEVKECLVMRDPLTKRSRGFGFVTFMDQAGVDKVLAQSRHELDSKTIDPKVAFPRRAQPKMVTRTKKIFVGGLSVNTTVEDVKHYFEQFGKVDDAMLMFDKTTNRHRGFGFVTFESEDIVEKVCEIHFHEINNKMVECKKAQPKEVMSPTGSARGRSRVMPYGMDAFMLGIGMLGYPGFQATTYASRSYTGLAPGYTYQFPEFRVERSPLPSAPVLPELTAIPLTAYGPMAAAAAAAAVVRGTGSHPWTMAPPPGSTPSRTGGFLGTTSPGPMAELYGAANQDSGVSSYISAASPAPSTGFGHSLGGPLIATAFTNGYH
Test: nsRBNS (natural sequence RNA bind-n-seq); RBNS binding buffer (assumed for nsRBNS): 25 mM Tris pH 7.5, 150 mM KCl, 3 mM MgCl2, 0.01% Triton X-100, 500 ug/ml BSA, 20 U/ml SUPERase-In, 4 C; UNK is unkempt and MSI1 is Musashi-1; names of the RNAs are library labels; protein concentration not given here; high values mean tight binding

Binder | binding signal [enrichment R]
B1 | 0.204
B2 | 0.499
B3 | 0.72
B4 | 0.675
B5 | 0.579
B6 | 0.389
B7 | 0.496
B8 | 1.88
B9 | 1.96
B10 | 2.09
B11 | 0.883
B12 | 19.3
B13 | 17.8
B14 | 0.321
B15 | 0.421
B16 | 1.25
B17 | 15.5
B18 | 30.1
B19 | 1.67
B20 | 0.392
B21 | 6.12
B22 | 83.7
B23 | 7.83
B24 | 11.2
B25 | 33.5
B26 | 14.9
